Compounds with a hit are over-represented: about 4.2% of the library has one in this group of screens.
S1P4 antagonist = blocks the human S1P4 receptor; S1P4-expressing cells, antagonist mode, reporter read-out; 220,000 tested, 0.26% active; O95977; AID 1510; inhibition, % at 4.98 µM; in the data active = inhibition above about 29%;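 note: 0% = wells stimulated with agonist and 100% = vehicle wells without agonist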
Target sequence (O95977 whole entry, looked up): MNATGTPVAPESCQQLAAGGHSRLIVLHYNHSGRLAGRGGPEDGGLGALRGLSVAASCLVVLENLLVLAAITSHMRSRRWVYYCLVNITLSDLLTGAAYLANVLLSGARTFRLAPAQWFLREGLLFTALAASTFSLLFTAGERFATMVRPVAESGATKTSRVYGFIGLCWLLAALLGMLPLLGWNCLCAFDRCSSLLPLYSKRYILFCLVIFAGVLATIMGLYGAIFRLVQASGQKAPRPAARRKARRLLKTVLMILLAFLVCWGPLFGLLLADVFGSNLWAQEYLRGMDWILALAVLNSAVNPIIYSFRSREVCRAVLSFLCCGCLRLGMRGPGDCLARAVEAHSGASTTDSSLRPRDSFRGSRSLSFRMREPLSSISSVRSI
CHOP inh = blocks CHOP induction under ER stress | CHO-K1 CHOP-promoter luciferase, tunicamycin-induced, 15-18 h | inhibition, % at 10 µM | 220,000 tested, 3.8% active | AID 2732;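 active = compounds that reduced the stress-induced luciferase reporter signal by more than about 70% of percent inhibition, limit read from the data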;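 note: 0% = tunicamycin plus vehicle and 100% = wells without tunicamycin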
Hsp70 act = transcriptional activators of Hsp70; HeLa Hsp70 promoter luciferase reporter, luminescence; scaled: vehicle 0, proteasome-inhibitor control 100%; activation, % at 10 µM; 200,000 tested, 0.04% active; AID 1203;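 active = activation above the mean across all tested compounds plus 3 SD, cutoff set per campaign, cut at about 5.5% in these data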;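 note: 100% = MG132 at 30 µM as the positive control and 0% = DMSO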
S1P4 agonist = agonists of human S1P4 receptor; 220,000 tested, 0.35% active; O95977; activation, % at 4.98 µM; S1P4-expressing cell line, agonist reporter assay; in the data active = activation above about 11%;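 note: 0% = DMSO vehicle and 100% = reference agonist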
Active calls of the source: *; · = no result shown.

SMILES	S1P4 antagonist	CHOP inh	Hsp70 act	S1P4 agonist
COc1cc(NC(=O)c2ccccc2)c(OC)cc1NC(=O)CN1CCCCC1	3	1	0	0
COc1ccc(N2CCN(C(=O)c3ccc(C(C)(C)C)cc3)CC2)cc1	-2	85*	0	1
CC(C)CCOc1ccc(Cl)cc1CN1CCOCC1	-12	83*	0	-1
CCOC(=O)c1c(C)[nH]c(C(=O)OCCOc2ccc(Cl)cc2)c1C	-13	72*	0	0
CC(C)(C)c1ccc(Cn2c(=N)n(CC(O)c3ccco3)c3ccccc32)cc1 (stereo unspecified)	2	76*	0	1
COc1ccccc1N(CC(=O)Nc1ccccc1C(=O)NC(C)C)S(C)(=O)=O	-6	55	0	1
CCOc1ccccc1NC1c2ccccc2C(=O)N1c1ccc(C)cn1 (stereo unspecified)	-15	51	1	-1
O=C(CSc1nnc(-c2cccs2)n1-c1ccccc1)N1CCCC1	2	-22	0	-1
COc1ccc(-c2nc(CSCC(=O)NCc3ccc4c(c3)OCO4)c(C)o2)cc1	-24	80*	0	0
NC(=O)CC(NC(=O)c1ccccc1)c1ccc(NCCc2ccc(F)cc2)c([N+](=O)[O-])c1 (stereo unspecified)	·	92*	·	·
COC(=O)c1ccc(NC(=O)Nc2ccc(F)cc2)cc1	-9	39	0	0
O=C(CN1CCN(S(=O)(=O)c2ccccc2)CC1)Nc1cccc(C(F)(F)F)c1	-1	79*	0	-1
CN(C)CCCN(C(=O)/C=C/c1cccs1)c1nc2ccc(F)cc2s1	19	-19	0	-3
CCOc1nc(N(C)C)nc(-n2nnc(C(C)=O)c2C)n1	-25	5	0	1
O=C(/C=C/c1ccccc1)NC(NC(=S)Nc1cccc(O)c1)C(Cl)(Cl)Cl (stereo unspecified)	-8	57	0	-1
CCc1cc2c(=O)c(-c3ccc(F)cc3)c(C)oc2cc1OCC(=O)O	-26	14	0	1
O=C(NCCc1ccccc1)C(c1cccs1)N(C(=O)c1csnn1)C1CC1 (stereo unspecified)	-2	30	0	2
COc1cc(S(=O)(=O)N2CCN(Cc3ccccc3)CC2)ccc1Br	-9	78*	0	0
CCOc1cc(C)c(S(=O)(=O)Nc2ccc(F)cc2)cc1C	-10	81*	0	-1
N#CC1=C(N)Oc2c(ccc3cccnc23)C1c1ccccc1 (stereo unspecified)	9	-8	·	6
O=Cc1ccc(OCc2cccc(C(F)(F)F)c2)cc1O	-2	47	0	1
O=C(CNCCC1=CCCCC1)Nc1ccccc1N1CCCCC1	-4	92*	0	0
CCOc1ccccc1-n1nnnc1SCC(=O)Nc1cc(C)on1	7	-10	0	1
Oc1[nH]c2ccccc2c1C=Nc1ccc2c(c1)OCO2	-10	42	0	1
O=C1NC(=Nc2ccc3ccccc3c2)S/C1=C/c1ccco1	11	86*	0	-1
SMILES	S1P4 antagonist	CHOP inh	Hsp70 act	S1P4 agonist
COc1cc(C=C(c2nc3ccccc3s2)c2nc3ccccc3s2)ccc1O	-14	74*	0	1
CCOc1ccc(-c2nnc(SCC(=O)Nc3cc(C)on3)o2)cc1	-31	77*	0	-2
C=C(C)COc1ccc(-c2[nH]ncc2Oc2ccccc2OC)c(O)c1	-2	0	0	0
N#C/C(=C/c1ccc(N2CCCCCC2)o1)c1ccc(F)cc1	0	·	2	1
Cc1nn2c(-n3ccnc3C)c3c(nc2c1-c1ccccc1)CCC3	12	23	-1	-4
CC(=O)c1ccc(Oc2nc3c(c(=O)n(C)c(=O)n3C)n2C)cc1	4	15	0	1
COC(=O)C1=C(Cn2cnc3ccccc32)NC(=O)NC1c1cc(C)ccc1C (stereo unspecified)	-12	34	0	1
COc1ccc(CCn2c(O)c(C=Nc3cccc(F)c3)c(=O)[nH]c2=O)cc1OC	5	80*	·	-2
O=C(/C=C/c1ccc2c(c1)OCO2)Nc1c(C(=O)O)[nH]c2ccccc12	3	6	-1	-1
Cc1ccc(NC2=C(Cl)C(=O)c3ccccc3C2=O)cc1	-4	7	0	1
COc1ccc(-c2cc(C(F)(F)F)nc(NC3CCCC3)n2)cc1OC	-15	73*	0	-1
CN(CC(O)CON=C1c2ccccc2-c2ccccc21)S(=O)(=O)c1ccc(Br)cc1 (stereo unspecified)	-1	17	0	-1
O=C(Sc1cccc2cccnc12)c1ccc(F)cc1	98*	91*	2	1
CCc1ccc(NC(=O)c2ccc3c(c2)C(=O)N(CCOC)C3Nc2ccc(CC)cc2)cc1 (stereo unspecified)	-2	94*	0	1
CC(C)c1ccc(NC(=O)c2cccc(Br)c2)cc1	-13	84*	0	0
Cc1ccc(C)c(-n2nnnc2SCC(=O)NCCC2=CCCCC2)c1	-4	86*	-1	0
Cc1[nH]n(-c2ccccc2)c(=S)c1C=Nc1ccc([N+](=O)[O-])cc1	-19	80*	0	0
CC1=NNC(=O)/C1=C\c1cn(-c2ccccc2)nc1-c1ccc(Cl)cc1	1	108*	0	2
CC1OC(O[C@H]2CC[C@]3(C)C4C=C[C@]56OC[C@@]7(CC[C@@H](C)[C@H](C)C75)[C@H](O)C[C@@]6(C)[C@]4(C)CC[C@H]3C2(C)C)C(OC2OC(CO)C(O)C(O)C2OC2OCC(O)C(O)C2O)C(O)C1O (stereo partly specified)	·	100*	·	·
Cc1ccc(C)n1-n1c(C)nc2sc3c(c2c1=O)CCCCC3	-8	79*	0	2
COc1ccc(CNc2ncnc3cc(OC)c(OC)cc23)cc1	-17	11	0	0
CCCCCc1c(C)nc(Nc2nc(C)c3cc(OC)ccc3n2)[nH]c1=O	0	90*	0	1
N#Cc1c(NC(=O)CSc2ncn[nH]2)sc2c1CCCCC2	-9	91*	0	0
O=C(NNC(=O)c1csc(-c2cccnc2)n1)c1ccccc1	-20	-15	·	0
CC(=O)c1cccc(NC(=O)c2ccc(NS(=O)(=O)c3c(C)noc3C)cc2)c1	3	-1	0	1
SMILES	S1P4 antagonist	CHOP inh	Hsp70 act	S1P4 agonist
CCCC(=O)Nc1cc(Cl)ccc1C	-11	9	0	-1
CCN1CCN(c2cc(C)c3cc(NC(=O)c4cccc(OC)c4)ccc3n2)CC1	9	-26	·	3
COc1ccc(-c2nnc(NC(=O)c3ccc(S(=O)(=O)N4CCc5ccccc5C4)cc3)o2)cc1	-5	71*	1	0
CCOC(=O)/C(C#N)=C1\Nc2ccccc2N=C1N(CC(C)C)CC(C)C	19	77*	0	-1
COc1cccc(N2CCN(C3CC(=O)N(c4ccc(C)c(Cl)c4)C3=O)CC2)c1 (stereo unspecified)	-10	55	0	1
O=C(OC1CCN(c2ncc(C(F)(F)F)cc2Cl)CC1)c1ccc(Cl)cc1	-5	-14	0	1
O=C(Nc1cccc(Cl)c1)Nc1cccc(C(=O)O)c1	-13	21	·	0
COc1ccc(-c2cc(C(=O)N/N=C/c3ccc4c(c3)OCO4)c3ccccc3n2)c(OC)c1	-5	19	0	0
O=C(NNC(=O)C(O)(c1ccccc1)c1ccccc1)C1CC1	0	4	0	0
Cc1ccc(S(=O)(=O)N2CC(=O)Nc3ccccc32)cc1	0	46	0	-2
